Here are results for five molecules from PubChem BioAssay.

In assay [1] the test system is Plasmodium falciparum Sir2 (PF13_0152, Sir2A). As to the kind of experiment: pfSir2 binders on small-molecule microarrays, primary screen, biochemical, small-molecule microarray, 635 nm fluorescence (AID 1098).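 Further: score merges spot fluorescence intensity with its signal-to-noise ratio.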 The note with it: small-molecule microarray binding, fluorescence 635 nm; higher = more signal.
Assay [2] can be described thus: small-molecule microarray binders of probe aDKK1, primary screen, biochemical, biotinylated probe, 635/667 nm fluorescence (AID 1099).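 Further: score merges 667nm spot fluorescence with signal to noise across triplicate slides.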 As to conditions: higher = more signal.
Assay [3] can be described thus: small-molecule microarray binders of probe aCHRDL2, primary screen, biochemical, biotinylated probe, 635/667 nm fluorescence (AID 1100). The note with it: higher = more signal.
Assay [4] in a line: splicing luciferase reporter signal modulators, primary screen, spliceosome inhibition project, cell-based, HEK293, splice +/- reporter (AID 1101).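 Further: HEK293 cells carrying a splicing-competent luciferase reporter gene; test concentration not given here.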 As to conditions: luminescence, 24 h, higher = more signal, called active from +8 up or from −8 down. In general terms: Reporter assays use an easily measured gene product as a stand-in for the process of interest.
The target in assay [5] is Fibroblast growth factor 10 (Homo sapiens) (UniProt O15520). Description: FGF10 binders on small-molecule microarrays, primary screen, biochemical, small-molecule microarray, 635 nm fluorescence (AID 1102). As to conditions: FGF10 binding, fluorescence 635 nm, higher = more signal.
Assay [6] relates to glycogen synthase kinase-3 (GSK3A per assay name; protocol says GSK3B). Description: GSK3 binders on small-molecule microarrays, primary screen, biochemical, small-molecule microarray, 635 nm fluorescence, GSK3A (AID 1103). Further: the record names both GSK3A and GSK3B. As to conditions: small-molecule microarray binding, fluorescence 635 nm; higher = more signal.
The target in assay [7] is Epidermal growth factor receptor (Homo sapiens) (UniProt P00533). Description: EGFR binders on small-molecule microarrays, primary screen, biochemical, small-molecule microarray, 635 nm fluorescence (AID 1104).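 Further: score merges 667 nm emission intensity with spot signal to noise over triplicate slides.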 As to conditions: EGFR binding, higher = more signal.
Assay [8] has as its target Follistatin-related protein 3 (Homo sapiens) (UniProt O95633). Description: FSTL3 binders on small-molecule microarrays, primary screen, biochemical, small-molecule microarray, 635 nm fluorescence (AID 1105).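 Further: score merges emission near 667 nm and signal to noise per printed spot across three slides.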 The note with it: FSTL3 binding, higher = more signal.
In assay [9] the target is Dickkopf-related protein 1 (Homo sapiens) (UniProt O94907). As to the kind of experiment: DKK1 binders on small-molecule microarrays, primary screen, biochemical, small-molecule microarray, 635 nm fluorescence scan (AID 1106).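 Further: score merges emission near 667 nm with signal to noise over three replicate slides.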 As to conditions: DKK1 binding, higher = more signal.
The test system of assay [10] is Inhibin beta A chain (activin A). Description: INHBA (activin A) binders on microarrays, primary screen, biochemical, small-molecule microarray, 635 nm fluorescence scan (AID 1107).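 Further: mouse activin A protein probed at 4.33 µg/mL on printed slides; score merges bound-protein fluorescence near 667 nm with spot signal-to-noise.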 As to conditions: small-molecule microarray binding, higher = more signal.
Assay [11] has as its system Human papillomavirus type 1a protein E7 (residues 44-93). As to the kind of experiment: HPV1a E7 fragment binders on microarrays, primary screen, biochemical, small-molecule microarray, residues 44-93, 635 nm fluorescence (AID 1108).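 Further: E7 fragment applied at 1 µg/mL in TBST for 1 h at 4 C; score combines spot fluorescence with its signal to noise ratio.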 As to conditions: small-molecule microarray binding, fluorescence 635 nm; higher = more signal.
Assay [12] is described as follows: modulators of HCV replicon luciferase signal, primary screen, HCV replication inhibitor project, Huh7 cells, luciferase reporter (AID 1109).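 Further: huh7 hepatoma cells harbouring a luciferase neomycin HCV replicon reporter; luciferase luminescence as measure of HCV replicon replication; test concentration not given here.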 The note with it: 48 h, higher = more signal. For orientation: In antiviral work, replicon cells carry a viral genome segment that copies itself.
The target in assay [13] is Left-right determination factor 2 (Homo sapiens) (UniProt O00292). Description: LEFTY2 binders on small-molecule microarrays, primary screen, biochemical, small-molecule microarray, 635 nm fluorescence scan (AID 1110). The note with it: LEFTY2 binding, higher = more signal.
For assay [14], the target named is Calmodulin-1 (Homo sapiens) (UniProt P0DP23). Description: CALM1 binders on microarrays, EGTA buffer, profiling panel, biochemical, small-molecule microarray, Cy5-labelled CALM1 (AID 1111).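 Further: labelled calmodulin applied in Tris saline Tween buffer holding calcium plus EGTA and DTT.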 The note with it: Cy5-CALM1 binding fluorescence, higher = more signal.
Assay [15] shares this target. Description: calcium-bound CALM1 binders on microarrays, profiling panel, artefact control for SMM control-protein annotation, biochemical, small-molecule microarray, Cy5-labelled CALM1, plus calcium (AID 1112).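 Further: score merges spot fluorescence with signal to noise from triplicate slides.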 As to conditions: Cy5-CALM1 binding fluorescence, higher = more signal.
Assay [16] is described as follows: small-molecule microarray binders of probe aWnt5a, primary screen, biochemical, biotinylated probe, 635/667 nm fluorescence (AID 1113).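 Further: score merges 667 nm fluorescence intensity with signal-to-noise per printed feature.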 The note with it: higher = more signal.
Assay [17] can be described thus: small-molecule microarray binders of probe aShh, primary screen, biochemical, biotinylated probe, 635/667 nm fluorescence (AID 1114).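 Further: probe is biotin-labelled aShh protein from a stem cell growth factor screen; measures binding of labelled protein to compounds printed on the slide; score merges feature fluorescence at 667 nm with signal-to-noise.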 As to conditions: higher = more signal.
The nature of assay [18]: small-molecule microarray binders of probe aNog, primary screen, biochemical, biotinylated probe, 635/667 nm fluorescence (AID 1115).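 Further: probe is biotinylated aNog protein used at 0.15 µg/mL for 1 h at 4 C; z-score combines 667 nm fluorescence of each spot with its signal to noise.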 The note with it: higher = more signal.
Assay [19] deals with Torsin-1A-interacting protein 1 (Homo sapiens) (UniProt Q5JTV8). Description: LAP1 binders from COS7 cell lysate, primary screen, small-molecule microarray, 635/667 nm fluorescence (AID 1116). As to conditions: COS7-hLAP1 lysate binding, 635 nm fluorescence, higher = more signal.
Assay [20] deals with Alpha-bungarotoxin (Bungarus multicinctus) (UniProt P60615). As to the kind of experiment: alpha-bungarotoxin binders on microarray, profiling panel, artefact control for SMM control protein annotation, biochemical, small-molecule microarray, Alexa647 label, 635/667 nm fluorescence (AID 1117). The note with it: alpha-BTX-A647 binding fluorescence, higher = more signal.

Active and inactive are the calls of the source.

Chain of Epidermal growth factor receptor (Homo sapiens) (P00533 whole entry, looked up): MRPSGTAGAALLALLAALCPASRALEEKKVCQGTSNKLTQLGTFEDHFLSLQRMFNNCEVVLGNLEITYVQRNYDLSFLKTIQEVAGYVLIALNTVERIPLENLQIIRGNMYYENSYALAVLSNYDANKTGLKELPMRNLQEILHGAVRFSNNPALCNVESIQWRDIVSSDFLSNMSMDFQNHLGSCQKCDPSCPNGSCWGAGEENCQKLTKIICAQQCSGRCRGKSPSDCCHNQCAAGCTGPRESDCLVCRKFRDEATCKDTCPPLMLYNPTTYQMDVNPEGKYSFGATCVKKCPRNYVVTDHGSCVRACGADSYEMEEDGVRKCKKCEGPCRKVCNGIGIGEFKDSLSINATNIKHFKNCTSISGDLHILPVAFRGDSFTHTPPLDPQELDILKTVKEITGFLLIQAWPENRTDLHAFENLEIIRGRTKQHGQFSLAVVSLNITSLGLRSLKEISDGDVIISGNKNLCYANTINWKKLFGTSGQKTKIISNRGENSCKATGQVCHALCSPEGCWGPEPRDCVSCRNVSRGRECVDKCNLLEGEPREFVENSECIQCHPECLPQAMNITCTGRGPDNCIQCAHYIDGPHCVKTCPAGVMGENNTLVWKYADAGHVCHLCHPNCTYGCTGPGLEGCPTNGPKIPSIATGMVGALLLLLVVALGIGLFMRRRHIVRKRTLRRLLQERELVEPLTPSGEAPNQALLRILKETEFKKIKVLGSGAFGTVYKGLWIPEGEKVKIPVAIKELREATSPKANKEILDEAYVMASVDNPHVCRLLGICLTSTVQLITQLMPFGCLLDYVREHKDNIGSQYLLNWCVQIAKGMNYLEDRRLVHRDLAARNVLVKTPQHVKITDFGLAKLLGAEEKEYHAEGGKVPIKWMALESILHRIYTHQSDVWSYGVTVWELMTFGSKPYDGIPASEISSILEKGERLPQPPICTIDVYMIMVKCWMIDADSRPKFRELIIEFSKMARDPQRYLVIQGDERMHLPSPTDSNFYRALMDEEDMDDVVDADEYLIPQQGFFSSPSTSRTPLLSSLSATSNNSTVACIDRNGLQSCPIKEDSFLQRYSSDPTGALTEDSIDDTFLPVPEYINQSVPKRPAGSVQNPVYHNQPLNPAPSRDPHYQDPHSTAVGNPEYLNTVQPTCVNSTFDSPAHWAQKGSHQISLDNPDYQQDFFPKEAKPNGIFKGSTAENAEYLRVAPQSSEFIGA
Chain of Left-right determination factor 2 (Homo sapiens) (O00292 whole entry, looked up): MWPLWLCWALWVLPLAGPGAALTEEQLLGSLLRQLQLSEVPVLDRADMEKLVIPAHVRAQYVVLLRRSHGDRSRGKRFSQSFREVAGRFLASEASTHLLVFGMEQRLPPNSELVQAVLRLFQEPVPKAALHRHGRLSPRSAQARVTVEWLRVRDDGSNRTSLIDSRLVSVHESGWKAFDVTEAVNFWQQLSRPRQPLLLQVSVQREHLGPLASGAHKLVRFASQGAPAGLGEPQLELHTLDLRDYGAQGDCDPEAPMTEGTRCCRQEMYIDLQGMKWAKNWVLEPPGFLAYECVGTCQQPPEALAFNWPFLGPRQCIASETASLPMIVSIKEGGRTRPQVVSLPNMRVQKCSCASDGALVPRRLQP
Chain of Dickkopf-related protein 1 (Homo sapiens) (O94907 whole entry, looked up): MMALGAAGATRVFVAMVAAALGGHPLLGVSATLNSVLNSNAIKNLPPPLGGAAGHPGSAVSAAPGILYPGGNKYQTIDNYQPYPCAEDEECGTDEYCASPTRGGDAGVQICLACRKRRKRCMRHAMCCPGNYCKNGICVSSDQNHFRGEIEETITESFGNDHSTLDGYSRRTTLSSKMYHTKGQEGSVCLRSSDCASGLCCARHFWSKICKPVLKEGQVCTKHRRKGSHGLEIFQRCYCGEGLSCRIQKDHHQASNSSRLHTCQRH
Chain of Follistatin-related protein 3 (Homo sapiens) (O95633 whole entry, looked up): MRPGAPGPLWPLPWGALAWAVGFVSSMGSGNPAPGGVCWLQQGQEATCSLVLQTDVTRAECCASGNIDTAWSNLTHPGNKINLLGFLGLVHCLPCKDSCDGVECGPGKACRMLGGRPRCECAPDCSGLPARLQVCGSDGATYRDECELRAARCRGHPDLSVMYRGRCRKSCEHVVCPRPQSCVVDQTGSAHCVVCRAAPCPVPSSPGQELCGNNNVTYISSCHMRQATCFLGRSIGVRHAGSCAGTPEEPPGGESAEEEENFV
Chain of Fibroblast growth factor 10 (Homo sapiens) (O15520 whole entry, looked up): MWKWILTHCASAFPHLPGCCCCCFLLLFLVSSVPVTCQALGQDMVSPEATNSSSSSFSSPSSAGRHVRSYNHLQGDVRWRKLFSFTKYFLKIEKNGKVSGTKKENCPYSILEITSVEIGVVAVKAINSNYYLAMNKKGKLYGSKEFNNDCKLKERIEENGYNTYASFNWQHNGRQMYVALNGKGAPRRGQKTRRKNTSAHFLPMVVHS
Chain of Alpha-bungarotoxin (Bungarus multicinctus) (P60615 whole entry, looked up): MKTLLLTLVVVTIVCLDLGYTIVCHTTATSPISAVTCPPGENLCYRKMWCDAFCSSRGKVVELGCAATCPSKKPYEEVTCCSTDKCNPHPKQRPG
Chain of Torsin-1A-interacting protein 1 (Homo sapiens) (Q5JTV8 whole entry, looked up): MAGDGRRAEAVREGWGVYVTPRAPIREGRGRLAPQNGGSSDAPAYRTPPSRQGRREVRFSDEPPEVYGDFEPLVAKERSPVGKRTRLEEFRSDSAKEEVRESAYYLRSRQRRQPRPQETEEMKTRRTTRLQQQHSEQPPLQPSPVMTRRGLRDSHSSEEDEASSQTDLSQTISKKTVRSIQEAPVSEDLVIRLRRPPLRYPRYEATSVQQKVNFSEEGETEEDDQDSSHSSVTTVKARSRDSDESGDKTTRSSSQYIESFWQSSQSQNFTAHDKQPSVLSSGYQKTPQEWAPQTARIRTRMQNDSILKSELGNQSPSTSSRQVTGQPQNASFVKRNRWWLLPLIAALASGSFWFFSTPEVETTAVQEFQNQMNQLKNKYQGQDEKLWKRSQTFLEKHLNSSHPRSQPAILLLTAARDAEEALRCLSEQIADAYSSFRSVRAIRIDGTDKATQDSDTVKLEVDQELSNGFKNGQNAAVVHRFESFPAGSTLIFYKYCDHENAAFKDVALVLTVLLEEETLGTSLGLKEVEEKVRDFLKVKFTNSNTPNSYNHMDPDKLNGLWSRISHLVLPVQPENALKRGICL

Consider `COC(=O)c1c2oc(c1C(=O)OC)C(=O)NC1(CCCCC1)c1cn(nn1)C[C@H](Cc1ccccc1)NC(=O)N[C@H](CO)CC2`, for which the composite z-score in [1] is -0.856; in assay [2], 0.0173; in [3], -0.709; in [5] it was 1.15; in [6], 0.386; in [7], 0.0053. In addition, the composite z-score is 0.34 in assay [8]; 0.25 in assay [9]; -0.007 in assay [10]; 0.973 in assay [11]; 0.23 in assay [13]; 0.0166 in [14]. Moreover, the composite z-score in assay [15] is -0.396; in [16], -0.0955; in assay [17], -0.237; in assay [18] it was -0.321; in assay [19], 0.227; in assay [20], 0.531. Also, the z-score is -0.365 (inactive) in assay [4] and -0.791 in [12].
In the case of `O[C@@H](Cc1ccccc1)[C@@H](/C=C/C1CC1)NCc1cccc(Cl)c1`, the composite z-score is 1.2 in [1]; 0.081 in assay [2]; 1.31 in assay [3]; -1.46 in assay [5]; -0.638 in assay [6]; -1.14 in assay [7]. The composite z-score in [8] is -0.78; in assay [9], -1.61; in [10] it was 0.157; in assay [11] it was -0.597; in assay [13] it was -1.4; in [14], -0.863. In addition, the composite z-score in [15] was -0.133; in assay [16] it was -0.197; in assay [17] it was -0.206; in [18], -0.402; in assay [19], -0.737; in [20], -0.801. Moreover, the z-score was -0.944 (inactive) in [4] and -4.47 in assay [12].
For the molecule `C=CC[C@]12N=C(c3ccc(OCCCO)cc3)O[C@H]1c1ccccc1N(CCS(=O)(=O)c1ccccc1)C2=O`, the composite z-score in assay [1] amounted to 1.43; in assay [2] it was 0.419; in assay [3], 0.777; in assay [5], 0.374; in assay [6], 1.3; in assay [7], 0.595. The composite z-score is 1.11 in assay [8]; 0.694 in [9]; 1.26 in assay [10]; 1.41 in assay [11]; 0.559 in assay [13]; 1.17 in [14]. Besides, the composite z-score in [15] was 0.289; in assay [16], 0.0775; in [17] it was 0.54; in assay [18] it was -0.484; in assay [19] it was 0.863; in assay [20] it was 1.02. In addition, the z-score in assay [4] is -2.04 (inactive); in [12], -2.26.
Regarding `C=C(/C(=C/C[C@H](OC(=O)c1ccncc1)c1ccc(OCCO)cc1)c1cc(C(=O)OC)ccc1OC)C(C)C`, the composite z-score in assay [1] was 0.569; in [2] it was 0.031; in [3], 0.244; in assay [5], 1.42; in [6], -0.534; in [7], -0.114. In addition, the composite z-score in assay [8] turned out to be 0.487; in assay [9], 0.178; in assay [10], 1.13; in [11] it was 1.08; in [13], 0.17; in assay [14] it was 0.959. The composite z-score is -0.218 in assay [15]; -0.128 in [16]; 0.111 in [17]; 0.108 in assay [18]; 0.296 in assay [19]; 1.72 in [20]. The z-score in assay [4] was -0.821 (inactive); in [12], -0.939.
In the case of `CC(C)OC(=O)C=C1C[C@@H](c2cccc(Cl)c2)O[C@@H](c2cccc(Cl)c2)O1`, the composite z-score in [1] is 1.31; in assay [2], 0.471; in assay [3], 1.11; in assay [5], 0.31; in [6], 0.651; in [7], -1.18. For the same molecule, the composite z-score is -0.901 in assay [8]; -1.42 in [9]; 1.24 in assay [10]; 0.597 in [11]; -0.869 in assay [13]; 1.39 in assay [14]. The composite z-score in assay [15] was 1.05; in [16] it was -0.0735; in assay [17], -0.0035; in assay [18], -0.43; in assay [19], 1.58; in assay [20], 0.381. For the same molecule, the results for the z-score in [4] and in assay [12] were 1.35 (inactive) and -0.825, respectively.
